The values that follow come from PubChem BioAssay (NCI).

Test systems include NCI-H23 lung; NCI-H226 lung; NCI-H322M lung; HOP-62 NSCLC; NCI-H460 lung; HOP-92 NSCLC; NCI-H522 lung; A549/ATCC NSCLC; 786-0 renal; COLO 205 colon; DU-145 prostate; K-562 leukemia; MDA-MB-231 breast; RXF 393 renal; SF-268 CNS; SF-295 CNS; SF-539 CNS; UACC-257 melanoma; M14 melanoma; MALME-3M melanoma.
Holding throughout (assay): NCI-60 one-dose screen, 48 h (100 = growth as untreated, 0 = no growth, -100 = all killed)
Conditions in all cases: 10 µM

The panel holds about 83,000 compounds, 20% with a hit somewhere; the sample as a whole holds those more often.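 Single-concentration screen, 48 h exposure, 96-well plates. Endpoint: percent growth. Below 10 = active.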 Unmarked numbers belong to inactive results. The source made the active and inactive calls.

Consider `C[C@]12CC[C@H]3[C@@H](CCC4=CC(=O)CC[C@@]43C)[C@@H]1CC[C@@H]2c1csc(N)n1`, for which the growth in the experiment with NCI-H23 lung is 36.2%; in the experiment on NCI-H226 lung, 60.1%; with NCI-H322M lung, 110%; with HOP-62 NSCLC, 70.2%; with NCI-H460 lung, 42.4%; with HOP-92 NSCLC, 65.4%. Moreover, the growth in the experiment on NCI-H522 lung is 63.1%; with A549/ATCC NSCLC, 60.7%; in the experiment with 786-0 renal, 68.1%; in the experiment with COLO 205 colon, 25.6%; with DU-145 prostate it was 78.2%; with K-562 leukemia, 26%. The growth is 66.8% in the experiment with MDA-MB-231 breast; 76.8% in the experiment with RXF 393 renal; 89.6% with SF-268 CNS; 50.3% with SF-295 CNS; 81% with SF-539 CNS; 49.6% in the experiment with UACC-257 melanoma. Moreover, in the experiment on M14 melanoma, the growth was 61%.

For `CCOC(=O)c1cc2c(n1Cc1ccccc1)-c1oncc1CC2`, the growth is 89.5% in the experiment with NCI-H23 lung; 84.4% with NCI-H226 lung; 60.4% in the experiment with NCI-H322M lung; 92.5% in the experiment on HOP-62 NSCLC; 19.6% with NCI-H460 lung; 75.6% in the experiment on HOP-92 NSCLC. Besides, the growth is 41.1% in the experiment on NCI-H522 lung; 89.1% in the experiment on A549/ATCC NSCLC; 107% in the experiment on 786-0 renal; 86.2% in the experiment on COLO 205 colon; 82.8% in the experiment with DU-145 prostate; 15.3% in the experiment with K-562 leukemia. Moreover, the growth with MDA-MB-231 breast was 95.8%; with RXF 393 renal, 94.6%; in the experiment with SF-268 CNS, 54.2%; with SF-295 CNS it was 64.5%; in the experiment on SF-539 CNS, 90.5%; in the experiment with UACC-257 melanoma it was 103%. In the experiment on M14 melanoma, the growth is 99.6%.

`N#C/C(=C\N1C(=O)/C(=C/c2cccc([N+](=O)[O-])c2)SC1=S)c1nc2ccccc2s1`: the growth with NCI-H23 lung was 68.9%; in the experiment on NCI-H226 lung, 77.2%; in the experiment on NCI-H322M lung, 92.9%; in the experiment with HOP-62 NSCLC it was 73.1%; in the experiment with NCI-H460 lung, 94.7%; in the experiment with HOP-92 NSCLC, 8.99% (active). The growth was 57.8% in the experiment with NCI-H522 lung; 70% in the experiment on A549/ATCC NSCLC; 88.3% with 786-0 renal; 101% with COLO 205 colon; 99.6% with DU-145 prostate; 77.1% in the experiment with K-562 leukemia. For the same compound, the growth in the experiment on MDA-MB-231 breast was 79.7%; in the experiment with RXF 393 renal, 105%; in the experiment on SF-268 CNS it was 85.3%; in the experiment with SF-295 CNS, 86.9%; in the experiment with SF-539 CNS it was 80.3%; with UACC-257 melanoma, 68.3%. Besides, the growth with M14 melanoma was 81%.

Turning to `COc1cc(Cn2c(-c3ccccc3)cc3c2-c2oncc2CC3)cc(OC)c1`, the growth in the experiment on NCI-H23 lung was 23.7%; with NCI-H226 lung it was -3.31% (active); with NCI-H322M lung, 8.6% (active); in the experiment with HOP-62 NSCLC, 60.5%; with NCI-H460 lung, -0.835% (active); in the experiment on HOP-92 NSCLC, 48.8%. For the same compound, the growth is -17.2% (active) in the experiment on NCI-H522 lung; 23.3% in the experiment on A549/ATCC NSCLC; 37.6% with 786-0 renal; -29.6% (active) in the experiment on COLO 205 colon; 0.266% (active) in the experiment on DU-145 prostate; 9.87% (active) in the experiment with K-562 leukemia. Besides, the growth was 5.37% (active) in the experiment with MDA-MB-231 breast; 33.7% in the experiment on RXF 393 renal; 30.6% with SF-268 CNS; -1.16% (active) in the experiment on SF-295 CNS; -11.9% (active) in the experiment on SF-539 CNS; 55.4% in the experiment with UACC-257 melanoma. In addition, in the experiment on M14 melanoma, the growth is 0.789% (active).

For the compound `CN(C)Cc1cccs1`, the growth in the experiment with NCI-H23 lung is 94%; in the experiment on NCI-H226 lung it was 93.9%; in the experiment with NCI-H322M lung it was 101%; in the experiment with HOP-62 NSCLC, 69.1%; in the experiment with NCI-H460 lung it was 108%; with HOP-92 NSCLC it was 97.2%. Moreover, the growth in the experiment on NCI-H522 lung was 94.2%; in the experiment with 786-0 renal, 103%; in the experiment with COLO 205 colon, 107%; with DU-145 prostate, 111%; with K-562 leukemia it was 109%; with MALME-3M melanoma, 96.7%. For the same compound, the growth was 90.4% in the experiment with MDA-MB-231 breast; 99.3% in the experiment on RXF 393 renal; 95.2% in the experiment on SF-268 CNS; 100% in the experiment with SF-295 CNS; 96.1% in the experiment on SF-539 CNS; 96.9% in the experiment on UACC-257 melanoma.

In the case of `COc1ccc2c(c1)/C(=C/c1cc(OC)c(OC)c(OC)c1)C(=O)N2C`, the growth in the experiment on NCI-H23 lung is 34.2%; in the experiment on NCI-H226 lung, 19.3%; with NCI-H322M lung, 39.5%; in the experiment with HOP-62 NSCLC, 57.5%; in the experiment with NCI-H460 lung it was -6.11% (active); in the experiment on HOP-92 NSCLC it was -7.03% (active). The growth with NCI-H522 lung was -15.1% (active); with A549/ATCC NSCLC, 14.5%; in the experiment with 786-0 renal, 29.4%; in the experiment on COLO 205 colon it was -36.8% (active); with DU-145 prostate, -0.621% (active); in the experiment on K-562 leukemia, 0.985% (active). Moreover, the growth in the experiment on MDA-MB-231 breast is 20.9%; with RXF 393 renal, -60.8% (active); with SF-268 CNS, 0.418% (active); with SF-295 CNS, -30.1% (active); in the experiment with SF-539 CNS it was -22% (active); in the experiment on UACC-257 melanoma it was -6.05% (active). Moreover, the growth in the experiment with M14 melanoma was 8.46% (active).

As for `CCCCNC(=O)Oc1ccc(/C(=C(\C)c2ccc(OC)cc2)c2ccc(OCCN3CCCCC3)cc2)cc1`, the growth in the experiment with NCI-H23 lung is 68.4%; in the experiment with NCI-H226 lung, 96.5%; in the experiment on NCI-H322M lung, 87.6%; in the experiment on HOP-62 NSCLC it was 69.1%; in the experiment with NCI-H460 lung, 34.6%; in the experiment with HOP-92 NSCLC, 47.2%. Further, the growth in the experiment with NCI-H522 lung was 74%; in the experiment with A549/ATCC NSCLC it was 47.5%; in the experiment with 786-0 renal, 17.1%; in the experiment with COLO 205 colon, -7.56% (active); in the experiment on DU-145 prostate, 72.9%; with K-562 leukemia, -0.634% (active). For the same compound, the growth is 53.4% with MDA-MB-231 breast; 28.6% with RXF 393 renal; 66.9% in the experiment with SF-268 CNS; 12.5% with SF-295 CNS; 5% (active) with SF-539 CNS; -9.86% (active) with UACC-257 melanoma. Also, the growth in the experiment with M14 melanoma was -54.8% (active).

Regarding `COc1ccc(-c2nc(SCC(=O)c3ccc(Br)cc3)[nH]c(=O)c2C#N)cc1`, the growth in the experiment on NCI-H23 lung was 106%; with NCI-H226 lung, 98.1%; with NCI-H322M lung, 97.3%; in the experiment on HOP-62 NSCLC it was 101%; with NCI-H460 lung, 108%; in the experiment on HOP-92 NSCLC, 85.9%. Besides, the growth was 95.4% with NCI-H522 lung; 99.6% in the experiment on A549/ATCC NSCLC; 89.9% with 786-0 renal; 119% in the experiment with COLO 205 colon; 103% in the experiment with DU-145 prostate; 96.1% with K-562 leukemia. Besides, the growth was 105% in the experiment with MDA-MB-231 breast; 106% with RXF 393 renal; 96.2% in the experiment on SF-268 CNS; 100% in the experiment on SF-295 CNS; 111% in the experiment on SF-539 CNS; 111% with UACC-257 melanoma. Also, in the experiment with M14 melanoma, the growth was 98.5%.

For the compound `S=C(Cc1ccc(-c2ccccc2)cc1)N1CCOCC1`, the growth in the experiment with NCI-H23 lung is 104%; with NCI-H226 lung it was 91.7%; with NCI-H322M lung, 96%; in the experiment on HOP-62 NSCLC it was 93.6%; with NCI-H460 lung, 103%; in the experiment on HOP-92 NSCLC, 83.1%. The growth in the experiment on NCI-H522 lung is 89.8%; in the experiment on A549/ATCC NSCLC, 90.9%; with 786-0 renal it was 93.6%; in the experiment with COLO 205 colon, 103%; in the experiment with DU-145 prostate, 104%; in the experiment with K-562 leukemia, 95.3%. Also, the growth in the experiment with MDA-MB-231 breast was 84.7%; with RXF 393 renal it was 103%; in the experiment on SF-268 CNS it was 101%; in the experiment with SF-295 CNS, 93.6%; with SF-539 CNS it was 99%; with UACC-257 melanoma, 107%. For the same compound, the growth in the experiment with M14 melanoma was 101%.
